Outcome and AC50 data for 19 compounds are collected here from PubChem BioAssay (EPA / NIEHS).

The structures appear in SMILES notation. Calls of active or inactive are those of the source. Rule for the calls: active = hit-call score of the fitted dose curve at least 0.9, where 1 is the maximum; inactive = score below 0.9.

What all share (conditions): mRNA level, 48 h; actives raise or lower the signal
Read-out in one experiment: CYP3A5 (gene 1577)
Description: LTEA_HepaRG_CYP3A5: Life Technologies and Expression Analysis (LTEA) Assay for CYP3A5 using HepaRG (AID 2283493). In a few lines: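 HepaRG cells, plated 48 h then in serum-free induction medium, dosed in duplicate for 48 h with eight half-log concentrations up to 100 uM in 0.5% DMSO. Gene mRNA by Fluidigm TaqMan qRT-PCR, normalized to ACTB, GAPDH, POLR2A.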

Read-out in experiment [1]: Fatty Acid-Binding Protein 1 (FABP1), FABP1 (gene 2168)
The experiment is described as follows: LTEA_HepaRG_FABP1: Life Technologies and Expression Analysis (LTEA) Assay for Fatty Acid-Binding Protein 1 (FABP1) using HepaRG (AID 2283494). An outline of the steps: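 HepaRG, 48 h post-plating switched to serum-free induction medium, then dosed 48 h (duplicate, 8 pts, ≤100 uM, 0.5% DMSO). RNA → Fluidigm TaqMan qRT-PCR, FABP1 normed to ACTB/GAPDH/POLR2A. Bidirectional curve fit vs DMSO.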

Read-out in experiment [2]: Cytochrome P450 4A22 (Homo sapiens) (UniProt Q5TCH4)
Description: LTEA_HepaRG_CYP4A22: Life Technologies and Expression Analysis (LTEA) Assay for Cytochrome P450 4A22 (CYP4A22) using HepaRG (AID 2283495). In a few lines:
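Cryopreserved HepaRG cells, plated and cultured 48 h, then switched to serum-free induction medium and treated 48 h (duplicates, up to 100 uM, half-log steps, 0.5% DMSO). Expression change of CYP4A22 was fitted bidirectionally against vehicle.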

Read-out in experiment [3]: Cytochrome P450 7A1 (Homo sapiens) (UniProt P22680)
Description: LTEA_HepaRG_CYP7A1: Life Technologies and Expression Analysis (LTEA) Assay for Cytochrome P450 7A1 (CYP7A1) using HepaRG (AID 2283496). In a few lines:
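HepaRG cells plated 48 h, then switched to serum-free induction medium and exposed in duplicate for 48 h to 8-point half-log series from 100 uM in 0.5% DMSO. CYP7A1 mRNA by qRT-PCR (TaqMan), normalized to ACTB/GAPDH/POLR2A; bidirectional fit versus DMSO.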

Read-out in experiment [4]: Glutathione S-Transferase (GSTA2), GSTA2 (gene 2939)
The experiment is described as follows: LTEA_HepaRG_GSTA2: Life Technologies and Expression Analysis (LTEA) Assay for Glutathione S-Transferase (GSTA2) using HepaRG (AID 2283497). An outline of the steps:
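HepaRG, 48 h dosing, 8-pt half-log CRC from 100 uM, 0.5% DMSO vehicle, n=2; RNA → Fluidigm TaqMan qRT-PCR; GSTA2 vs ACTB/GAPDH/POLR2A; gain/loss fit vs DMSO.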

Read-out in experiment [5]: Glutamate-cysteine ligase catalytic (GCLC), GCLC (gene 2729)
The experiment is described as follows: LTEA_HepaRG_GCLC: Life Technologies and Expression Analysis (LTEA) Assay for Glutamate-cysteine ligase catalytic (GCLC) using HepaRG (AID 2283498). An outline of the steps:
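Read-out is GCLC transcript level by Fluidigm-based TaqMan qRT-PCR, normalized to three housekeeping genes and fitted in both directions relative to 0.5% DMSO. Human HepaRG cells received chemicals for 48 h, up to 100 uM.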

Read-out in experiment [6]: growth arrest and DNA damage 45 (GADD45G), GADD45G (gene 10912)
Description: LTEA_HepaRG_GADD45G: Life Technologies and Expression Analysis (LTEA) Assay for growth arrest and DNA damage 45 (GADD45G) using HepaRG (AID 2283499). An outline of the steps: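 Human hepatic HepaRG line treated 48 h with chemicals (eight concentrations, half-log steps from 100 uM); transcript induction or repression of GADD45G scored by qRT-PCR versus DMSO vehicle.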

Read-out in experiment [7]: Glutathione S-transferase M3 (GSTM3), GSTM3 (gene 2947)
Description: LTEA_HepaRG_GSTM3: Life Technologies and Expression Analysis (LTEA) Assay for Glutathione S-transferase M3 (GSTM3) using HepaRG (AID 2283501). In a few lines: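 Changes in GSTM3 expression, an oxidative-stress marker, were scored by bidirectional curve fitting against 0.5% DMSO vehicle. Human HepaRG cultures received chemicals for 48 h in duplicate, highest concentration 100 uM with half-log dilutions.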

Read-out in experiment [8]: Heat shock 70 kDa protein 1 (HSPA1A), gene 3303
Description: LTEA_HepaRG_HSPA1A: Life Technologies and Expression Analysis (LTEA) Assay for Heat shock 70 kDa protein 1 (HSPA1A) using HepaRG (AID 2283502). In a few lines:
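Human HepaRG cells in serum-free induction medium were exposed in duplicate for 48 h to 8 half-log concentrations, highest 100 uM, in 0.5% DMSO. HSPA1A mRNA read by TaqMan qRT-PCR, normalized to ACTB, GAPDH, POLR2A, fitted bidirectionally against DMSO.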

Read-out in experiment [9]: Glutamate-cysteine ligase regulatory (GCLM), GCLM (gene 2730)
The experiment is described as follows: LTEA_HepaRG_GCLM: Life Technologies and Expression Analysis (LTEA) Assay for Glutamate-cysteine ligase regulatory (GCLM) using HepaRG (AID 2283500). An outline of the steps: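 Differentiated HepaRG cells exposed 48 h in serum-free induction medium to eight half-log concentrations up to 100 uM (0.5% DMSO). GCLM mRNA by TaqMan qRT-PCR, normalized to ACTB, GAPDH and POLR2A; bidirectional fit versus DMSO.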

The term AC50 denotes the midpoint of the concentration-response curve, whichever way the signal moves. For the compound `O=C(CCCCCCCCc1cccnc1)N1CCC(C=C(c2ccccc2)c2ccccc2)CC1`, the result (with CYP3A5 (gene 1577); in [7]) was inactive. Also, the AC50 in [1] is 26.9 µM (active); in [2] it was 22.7 µM (active); in experiment [3], 27.1 µM (active); in experiment [4], 28.7 µM (active); in experiment [5], 12.5 µM (active); in experiment [6], 22.8 µM (active). Also, in experiment [8], the AC50 was 81 µM (active).
Take `COC(=O)c1ccccc1O`: the call (with CYP3A5 (gene 1577); in experiment [1]; in experiment [2]; in experiment [3]; in experiment [4]; in experiment [6]) was inactive. Further, the outcome in experiment [9], in experiment [7] and in experiment [8] was inactive.
With `C1N2CN3CN1CN(C2)C3`, the result (with CYP3A5 (gene 1577); in experiment [1]; in [2]; in experiment [3]; in [4]; in experiment [5]) was inactive. The result in experiment [6], in experiment [7] and in [8] was inactive.
Take `O=C(O)c1cc(N=Nc2ccc(S(=O)(=O)Nc3ccccn3)cc2)ccc1O`: the compound was classed as inactive (in the experiment with CYP3A5 (gene 1577); in experiment [1]; in [2]; in experiment [3]; in [4]; in experiment [5]). For the same compound, the call in [6], in [9] and in experiment [8] was inactive.
Turning to `CCOC(=O)CC(CC(=O)OCC)(OC(C)=O)C(=O)OCC`, the result (with CYP3A5 (gene 1577); in experiment [1]; in experiment [2]; in experiment [3]; in experiment [4]; in [5]) was inactive. The compound was classed as inactive in experiment [6], in experiment [9], in [7] and in experiment [8].
On to `CCCCCCCCCCCCCCCO`, for which the call (with CYP3A5 (gene 1577); in experiment [1]; in experiment [2]; in [3]; in [4]; in experiment [5]) was inactive. Further, the compound was called inactive in experiment [6], in experiment [9], in [7] and in [8].
Regarding `CCOCCO`, the compound was classed as inactive (with CYP3A5 (gene 1577); in [1]; in [2]; in [3]; in experiment [4]; in [5]). Besides, the outcome in experiment [6], in experiment [9], in experiment [7] and in [8] was inactive.
Regarding `CC/C(=C\C(=N/O)C(N)=O)C(C)[N+](=O)[O-]` (centres undefined), the compound was classed as inactive (in the experiment with CYP3A5 (gene 1577); in experiment [1]; in experiment [2]; in [3]; in experiment [4]; in experiment [5]). Further, the outcome in [6], in experiment [7] and in experiment [8] was inactive.
As for `CCc1cc(SCc2sc(-c3ccc(C(F)(F)F)cc3)nc2CN2CCN(c3ccc(OC)cc3)CC2)ccc1OCC(=O)O`, the AC50 is 10.9 µM (active) with CYP3A5 (gene 1577); 76.8 µM (active) in experiment [1]; 8.62 µM (active) in [2]; 7.1 µM (active) in experiment [3]; 77 µM (active) in [4]; 94.1 µM (active) in experiment [5]. Further, the results for the AC50 in experiment [6], in [9] and in experiment [8] were 91.2 µM (active), 26.5 µM (active) and 89.4 µM (active), respectively. Further, the compound was called inactive in experiment [7].
Regarding `CCCCC(CC)COC(=O)CCCCCCCCC(=O)OCC(CC)CCCC` (centres undefined), the call (with CYP3A5 (gene 1577); in experiment [1]; in experiment [2]; in experiment [3]; in experiment [4]; in experiment [5]) was inactive. In addition, the compound was called inactive in [6], in experiment [7] and in experiment [8].
In the case of `CCNc1ccccc1`, the outcome (with CYP3A5 (gene 1577); in experiment [1]; in experiment [2]; in experiment [3]; in experiment [4]; in experiment [5]) was inactive. The outcome in [6], in experiment [7] and in experiment [8] was inactive.
With `O=C(O)CC(O)C(=O)O` (centres undefined), the compound was called inactive (with CYP3A5 (gene 1577); in experiment [1]; in experiment [2]; in experiment [3]; in experiment [4]; in [6]). For the same compound, the outcome in experiment [9], in experiment [7] and in experiment [8] was inactive.
For the compound `CCCCC(CC)COC(=O)c1ccc(C(=O)OCC(CC)CCCC)cc1` (centres undefined), the compound was called inactive (with CYP3A5 (gene 1577); in [1]; in experiment [2]; in [3]; in [4]; in experiment [5]). Besides, the compound was classed as inactive in experiment [6], in experiment [9], in experiment [7] and in experiment [8].
Turning to `O=C(O)c1cccc(Oc2ccccc2)c1`, the compound was classed as inactive (in the experiment with CYP3A5 (gene 1577); in experiment [2]; in experiment [3]; in experiment [4]; in experiment [5]; in [6]). In addition, the outcome in [7] and in experiment [8] was inactive. Besides, the AC50 in experiment [1] was 50 µM (active).
Turning to `CC(=O)OC[C@H]1O[C@@](COC(C)=O)(O[C@H]2O[C@H](COC(C)=O)[C@@H](OC(C)=O)[C@H](OC(C)=O)[C@H]2OC(C)=O)[C@@H](OC(C)=O)[C@@H]1OC(C)=O`, the compound was called inactive (in the experiment with CYP3A5 (gene 1577); in [1]; in experiment [2]; in experiment [3]; in experiment [4]; in [6]). The outcome in experiment [9], in [7] and in [8] was inactive.
With `Oc1ccc2c(c1)-c1ccccc1C2`, the result (in the experiment with CYP3A5 (gene 1577); in experiment [1]; in [2]; in [4]; in experiment [5]; in experiment [6]) was inactive. The call in experiment [9], in experiment [7] and in experiment [8] was inactive. Also, the AC50 in experiment [3] was 4.87 µM (active).
Take `C=CC(=C)CCC=C(C)C`: the compound was classed as inactive (in the experiment with CYP3A5 (gene 1577); in [1]; in experiment [2]; in experiment [3]; in [4]; in [5]). The compound was classed as inactive in experiment [6], in experiment [9], in experiment [7] and in experiment [8].
Consider `O=C(NS(=O)(=O)/C=C/c1ccccc1)c1ccc(F)cc1Cl`, for which the outcome (with CYP3A5 (gene 1577); in experiment [2]; in [4]; in experiment [5]; in [6]; in experiment [7]) was inactive. For the same compound, in experiment [8], the compound was called inactive. Further, the results for the AC50 in experiment [1] and in [3] were 2.67 µM (active) and 23.4 µM (active), respectively.
Regarding `Nc1cccc(N)c1`, the result (with CYP3A5 (gene 1577); in experiment [1]; in experiment [2]; in experiment [3]; in [4]; in experiment [5]) was inactive. The outcome in experiment [6], in [9], in experiment [7] and in [8] was inactive.
